This is an account of results in PubChem BioAssay (Tox21).

Inconclusive results are not listed. Unmarked numbers belong to inactive results. The source made the active and inactive calls. Calls come from the whole dose curve; as a rule, active = well fitted curve in the direction sought with a large enough effect in the repeat runs; inconclusive = weak or mixed curves; inactive = no such curve, though single readings can be large; an effect the other way counts as inactive or inconclusive.

Test [1] concerns the target Cytochrome P450 2C19 (Homo sapiens) (UniProt P33261). As to the kind of experiment: Cytochrome P450 Family 2 Subfamily C Member 19 (CYP2C19) small molecule antagonists: luciferase reporter qHTS assay (AID 1671197). For activity change, negative = inhibition: series mostly up to about 120 µM. Note: nearly all actives have a fitted effect of over 65% in size. The method in brief: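 Luminescent readout of CYP2C19 activity: luciferin product detected 20 min after adding detection reagent. Before that, compound and enzyme-substrate mix preincubated 10 min at room temperature; NADPH-regenerating system started a 1 h, 37C reaction. Ketoconazole as positive control.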

Test [2] deals with Cytochrome P450 2C9 (Homo sapiens) (UniProt P11712). Briefly: Cytochrome P450 Family 2 Subfamily C Member 9 (CYP2C9) small molecule antagonists: luciferase reporter qHTS assay (AID 1671198). For activity change, negative = inhibition: series mostly up to about 120 µM. Note: nearly all actives have a fitted effect of over 50% in size. In outline:
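P450-Glo proluciferin substrate with CYP2C9 enzyme; 10 min RT preincubation, then NADPH regeneration 1 h at 37C; luciferin detection reagent 20 min RT, luminescence in relative luminescence units.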

Test [3] has as its target Cytochrome P450 1A2 (Homo sapiens) (UniProt P05177). Briefly: Cytochrome P450 Family 1 Subfamily A Member 2 (CYP1A2) small molecule antagonists: luciferase reporter qHTS assay (AID 1671199). For activity change, negative = inhibition: series mostly up to about 120 µM. Note: nearly all actives have a fitted effect of over 50% in size. The method in brief: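 Inhibition of CYP1A2 conversion of proluciferin to luciferin, detected by luminescence. Reaction run 1 h at room temperature with NADPH regeneration after brief compound preincubation.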
In general terms: Reporter assays use an easily measured gene product as a stand-in for the process of interest.

The target of test [4] is Voltage-gated inwardly rectifying potassium channel KCNH2 (Homo sapiens) (UniProt Q12809). Briefly: Human Ether-a-go-go-Related Gene (hERG) channel small molecule antagonists: fluorescence cell-based qHTS assay (AID 1671200).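 For activity change, negative = inhibition: hERG-expressing U2OS cells given a thallium stimulus after FluxOR II dye loading; series mostly up to about 77 µM.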 Note: nearly all actives have a fitted effect of over 50% in size. In outline: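 Kinetic two-minute fluorescence traces, sampled at 1 s, were collected following thallium stimulus of U2OS cells (1000 per well) that had been cultured overnight at 37 C and loaded with FluxOR II.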
Sequence of Voltage-gated inwardly rectifying potassium channel KCNH2 (Homo sapiens) (Q12809 whole entry, looked up): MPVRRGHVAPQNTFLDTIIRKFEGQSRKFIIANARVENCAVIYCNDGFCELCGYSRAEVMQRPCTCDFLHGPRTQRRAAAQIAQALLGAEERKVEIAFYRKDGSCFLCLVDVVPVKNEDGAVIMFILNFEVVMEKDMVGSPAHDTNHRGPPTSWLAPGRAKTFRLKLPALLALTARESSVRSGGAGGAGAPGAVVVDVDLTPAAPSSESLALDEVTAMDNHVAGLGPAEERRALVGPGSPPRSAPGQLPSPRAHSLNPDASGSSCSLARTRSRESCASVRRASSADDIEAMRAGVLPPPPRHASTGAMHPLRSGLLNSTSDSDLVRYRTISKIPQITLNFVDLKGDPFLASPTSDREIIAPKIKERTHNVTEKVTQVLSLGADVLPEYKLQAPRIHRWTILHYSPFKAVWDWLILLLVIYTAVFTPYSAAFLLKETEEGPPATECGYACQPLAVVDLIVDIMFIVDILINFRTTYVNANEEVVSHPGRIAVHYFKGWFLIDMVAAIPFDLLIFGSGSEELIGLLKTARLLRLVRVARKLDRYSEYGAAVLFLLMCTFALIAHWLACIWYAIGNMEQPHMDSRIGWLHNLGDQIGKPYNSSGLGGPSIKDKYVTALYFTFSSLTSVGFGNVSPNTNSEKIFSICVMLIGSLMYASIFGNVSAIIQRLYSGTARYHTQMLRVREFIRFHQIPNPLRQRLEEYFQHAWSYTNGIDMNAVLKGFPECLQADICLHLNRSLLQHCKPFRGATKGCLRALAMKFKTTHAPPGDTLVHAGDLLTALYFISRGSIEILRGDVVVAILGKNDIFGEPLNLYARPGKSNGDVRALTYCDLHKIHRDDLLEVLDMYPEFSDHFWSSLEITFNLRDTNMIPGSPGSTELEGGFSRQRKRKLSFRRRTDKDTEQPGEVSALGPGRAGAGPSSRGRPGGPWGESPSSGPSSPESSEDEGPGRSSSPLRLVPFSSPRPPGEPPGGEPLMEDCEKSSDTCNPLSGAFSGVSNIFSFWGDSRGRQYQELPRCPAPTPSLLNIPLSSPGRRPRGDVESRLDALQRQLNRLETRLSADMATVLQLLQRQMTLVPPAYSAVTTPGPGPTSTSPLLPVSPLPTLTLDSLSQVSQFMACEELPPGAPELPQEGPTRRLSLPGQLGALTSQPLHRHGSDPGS
(Block of hERG is tested as a sign of cardiac risk.)

The target in test [5] is Cytochrome P450 3A4 (Homo sapiens) (UniProt P08684). Briefly: Cytochrome P450 Family 3 Subfamily A Member 4 (CYP3A4) small molecule antagonists: luciferase reporter qHTS assay (AID 1671201). For activity change, negative = inhibition: series mostly up to about 120 µM. Note: nearly all actives have a fitted effect of over 50% in size. The method in brief:
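Proluciferin-to-luciferin conversion by CYP3A4, NADPH-regenerated, 1 h RT; luminescence read as RLU. Ketoconazole as control.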
% is set by controls: 0 for no effect and ±100 for the full control effect; potency is the fitted concentration of half-maximal effect.

Sequence of Cytochrome P450 1A2 (Homo sapiens) (P05177 whole entry, looked up): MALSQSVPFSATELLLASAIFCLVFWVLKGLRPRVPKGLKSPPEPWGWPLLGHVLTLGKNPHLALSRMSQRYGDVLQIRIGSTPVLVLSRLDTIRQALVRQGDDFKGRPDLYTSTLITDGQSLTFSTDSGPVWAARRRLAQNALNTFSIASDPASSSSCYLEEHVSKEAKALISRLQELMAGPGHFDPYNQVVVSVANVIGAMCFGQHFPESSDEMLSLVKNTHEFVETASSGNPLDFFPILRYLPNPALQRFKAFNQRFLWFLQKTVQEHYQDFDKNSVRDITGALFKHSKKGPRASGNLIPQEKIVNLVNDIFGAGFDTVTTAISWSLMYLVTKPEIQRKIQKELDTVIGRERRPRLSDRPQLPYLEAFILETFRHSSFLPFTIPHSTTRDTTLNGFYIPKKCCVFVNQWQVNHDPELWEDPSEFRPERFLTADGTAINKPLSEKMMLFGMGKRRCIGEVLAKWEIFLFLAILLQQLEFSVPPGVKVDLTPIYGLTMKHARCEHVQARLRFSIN
Sequence of Cytochrome P450 3A4 (Homo sapiens) (P08684 whole entry, looked up): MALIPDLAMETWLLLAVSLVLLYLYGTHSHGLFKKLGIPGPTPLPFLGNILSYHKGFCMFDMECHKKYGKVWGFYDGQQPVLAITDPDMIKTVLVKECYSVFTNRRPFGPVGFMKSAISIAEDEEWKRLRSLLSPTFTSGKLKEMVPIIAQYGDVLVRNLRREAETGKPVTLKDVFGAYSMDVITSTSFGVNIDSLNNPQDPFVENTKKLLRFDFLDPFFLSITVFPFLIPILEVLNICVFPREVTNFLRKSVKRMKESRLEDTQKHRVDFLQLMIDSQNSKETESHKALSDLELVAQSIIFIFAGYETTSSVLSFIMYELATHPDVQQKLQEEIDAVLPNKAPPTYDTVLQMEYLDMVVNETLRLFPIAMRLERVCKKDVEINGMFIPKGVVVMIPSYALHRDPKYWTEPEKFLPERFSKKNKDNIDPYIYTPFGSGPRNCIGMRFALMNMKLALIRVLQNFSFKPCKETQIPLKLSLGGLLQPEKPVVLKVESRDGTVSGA
Sequence of Cytochrome P450 2C9 (Homo sapiens) (P11712 whole entry, looked up): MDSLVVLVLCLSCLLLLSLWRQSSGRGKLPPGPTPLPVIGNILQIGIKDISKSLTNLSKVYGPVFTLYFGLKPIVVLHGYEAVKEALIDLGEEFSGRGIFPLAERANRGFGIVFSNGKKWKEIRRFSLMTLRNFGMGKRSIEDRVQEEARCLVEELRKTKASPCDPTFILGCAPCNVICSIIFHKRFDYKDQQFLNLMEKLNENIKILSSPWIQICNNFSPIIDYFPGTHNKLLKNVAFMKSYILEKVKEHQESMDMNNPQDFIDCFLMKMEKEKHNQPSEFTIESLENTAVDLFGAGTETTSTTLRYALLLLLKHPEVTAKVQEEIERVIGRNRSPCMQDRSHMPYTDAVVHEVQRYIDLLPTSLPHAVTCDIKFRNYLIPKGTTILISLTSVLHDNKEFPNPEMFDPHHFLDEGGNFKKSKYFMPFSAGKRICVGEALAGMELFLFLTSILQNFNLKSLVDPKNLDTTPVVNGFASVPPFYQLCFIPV
Sequence of Cytochrome P450 2C19 (Homo sapiens) (P33261 whole entry, looked up): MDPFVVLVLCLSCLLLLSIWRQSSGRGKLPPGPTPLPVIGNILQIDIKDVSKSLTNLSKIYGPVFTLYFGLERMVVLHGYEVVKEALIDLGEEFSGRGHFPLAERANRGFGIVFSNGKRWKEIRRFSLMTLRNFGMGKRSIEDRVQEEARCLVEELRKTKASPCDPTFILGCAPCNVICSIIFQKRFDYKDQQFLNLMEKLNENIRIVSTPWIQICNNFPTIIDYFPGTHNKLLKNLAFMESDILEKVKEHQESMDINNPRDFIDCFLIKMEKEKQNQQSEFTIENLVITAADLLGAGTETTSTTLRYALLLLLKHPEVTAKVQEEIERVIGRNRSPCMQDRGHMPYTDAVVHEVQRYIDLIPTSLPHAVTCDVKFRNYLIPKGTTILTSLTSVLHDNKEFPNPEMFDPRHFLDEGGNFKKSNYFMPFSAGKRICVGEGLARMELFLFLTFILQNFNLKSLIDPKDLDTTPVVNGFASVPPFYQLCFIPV

Consider `Cc1ccc(N=Nc2c(O)c(C(=O)O)cc3ccccc23)c(S(=O)(=O)O)c1`, for which the Potency result in test [1], in test [3], in test [4] and in test [5] was “inactive” each time. Further, the Potency in test [2] is 34.5 µM (active).

On to `CCOC(=O)C(F)(F)F`, for which the Potency entry in test [1], in test [2], in test [3], in test [4] and in test [5] was “inactive” throughout.

Regarding `CCO[C@H](Cc1ccc(OCCc2ccc(OS(C)(=O)=O)cc2)cc1)C(=O)O`, the Potency result in test [1], in test [2], in test [3], in test [4] and in test [5] was “inactive” in each case.

In the case of `CC1CCC(=O)C1=O` (centres undefined), the Potency entry in test [1], in test [2], in test [3], in test [4] and in test [5] was “inactive” in each case.

For the compound `Brc1c2ccccc2cc2ccccc12`, the Potency in test [1] was 35.9 µM (active); in test [2] it was 35.9 µM (active); in test [3], 0.639 µM (active); in test [5], 18 µM (active). Moreover, in test [4], the Potency result was “inactive”.

Consider `Cc1oc2c(NC(=O)c3c(Cl)cccc3Cl)cccc2c1C(C)(C)O`, for which the Potency entry in test [1] and in test [4] was “inactive” throughout. The Potency is 1.59 µM (active) in test [2], 31.7 µM (active) in test [3] and 28.3 µM (active) in test [5].

In the case of `CCC(C)(C)CC`, the Potency entry in test [1], in test [2], in test [3], in test [4] and in test [5] was “inactive” throughout.

As for `COC(C)OC`, the Potency entry in test [1], in test [2], in test [3], in test [4] and in test [5] was “inactive” in each case.

Turning to `CC1=CC=C(C(C)C)CC1`, the Potency was 35.6 µM (active) in test [1], 63.3 µM (active) in test [2], 31.7 µM (active) in test [3] and 39.9 µM (active) in test [5]. For the same compound, the Potency result in test [4] was “inactive”.

`CC1OC(=O)C(C)OC1=O` (centres undefined): the Potency result in test [1], in test [2], in test [3], in test [4] and in test [5] was “inactive” each time.

With `Brc1c2ccccc2c(Br)c2ccccc12`, the activity change, negative = inhibition in test [1] was -7.43% [at 10.5 µM]; in test [2] it was -3.76% [at 10.5 µM]; in test [4], -0.46% [at 6.97 µM]; in test [5], 1.1% [at 10.5 µM]. In addition, in test [3], the Potency was 0.719 µM (active).

With `OC(CN1CCC(Cc2ccc(F)cc2)CC1)c1ccc(Cl)cc1` (centres undefined), the Potency result in test [1], in test [2], in test [3] and in test [5] was “inactive” in each case. Further, in test [4], the Potency is 0.0849 µM (active).

As to `Cc1ccccc1S(=O)(=O)O`, the Potency result in test [1], in test [2], in test [3], in test [4] and in test [5] was “inactive” each time.

For the compound `CC(=O)[O][Al][O]C(C)=O`, the Potency entry in test [1], in test [2], in test [3], in test [4] and in test [5] was “inactive” each time.

In the case of `CC(COCCO)OCCO` (centres undefined), the Potency entry in test [1], in test [2], in test [3], in test [4] and in test [5] was “inactive” each time.

As for `COC(C)(C)CCO`, the Potency entry in test [1], in test [2], in test [3], in test [4] and in test [5] was “inactive” throughout.

As to `O=C1OC(CN2CCOCC2)CN1/N=C/c1ccc([N+](=O)[O-])o1` (centres undefined), the Potency entry in test [1], in test [2], in test [3], in test [4] and in test [5] was “inactive” in each case.

For `CCCCC(CC)COC(=O)CCCCCCCCC(=O)OCC(CC)CCCC` (centres undefined), the Potency entry in test [1], in test [2], in test [4] and in test [5] was “inactive” in each case. Also, in test [3], the Potency is 39.9 µM (active).

For the compound `CCn1cc(C(=O)O)c(=O)c2cnc(N3CCNCC3)nc21`, the Potency result in test [1], in test [2], in test [3], in test [4] and in test [5] was “inactive” in each case.

As for `NC(=O)C(c1ccccc1)(c1ccccc1)[C@@H]1CCN(CCc2ccc3c(c2)CCO3)C1`, the Potency entry in test [1], in test [2], in test [3] and in test [5] was “inactive” each time.

For `CCOC(=O)NCCOc1ccc(Oc2ccccc2)cc1`, the Potency in test [1] is 6.33 µM (active); in test [2], 20 µM (active); in test [3], 11.2 µM (active). Further, the Potency result in test [5] is “inactive”.

Turning to `CCCCCCCCCCCc1ccccc1`, the Potency entry in test [1], in test [2], in test [3] and in test [5] was “inactive” throughout.

On to `CC(C)=CCC/C(C)=C/CC/C(C)=C/CO`, for which the Potency is 4.48 µM (active) in test [1], 17.8 µM (active) in test [2], 28.3 µM (active) in test [3] and 25.2 µM (active) in test [5].

Regarding `CCOC(=O)Cc1cccc2ccccc12`, the Potency in test [1] is 20 µM (active); in test [3], 15.9 µM (active). The Potency entry in test [2], in test [4] and in test [5] was “inactive” in each case.

For the compound `CC/C=C\CCOC(=O)CC`, the Potency entry in test [1], in test [2], in test [3] and in test [5] was “inactive” in each case.

For the compound `NCCCN1CCOCC1`, the Potency result in test [1], in test [2], in test [3], in test [4] and in test [5] was “inactive” each time.

For the compound `CCNc1cc(O)ccc1C`, the Potency in test [1] is 35.2 µM (active); in test [2], 9.92 µM (active); in test [3], 12.5 µM (active); in test [5], 9.92 µM (active). Moreover, the Potency entry in test [4] is “inactive”.

Regarding `O=C(Nc1ccccc1)c1ccccc1O`, the Potency in test [1] is 22.4 µM (active); in test [2], 31.7 µM (active); in test [3] it was 5.03 µM (active). Besides, the Potency result in test [5] was “inactive”.

Regarding `CN(C)c1ccc(C(c2ccccc2)c2ccc(N(C)C)cc2)cc1`, the Potency in test [1] was 1.59 µM (active); in test [2], 1.42 µM (active); in test [3] it was 14.2 µM (active); in test [5] it was 4.48 µM (active). Besides, the Potency entry in test [4] was “inactive”.
